The nature of one experiment: High-throughput drug toxicity screening in the BPDCN cell line Gen2.2 (AID 1224824).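 Further: cells exposed to compounds for 48 h before reading.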 As to conditions: Gen2.2 BPDCN cells; at 45.8 µM (top of the series) unless noted. The procedure, abridged: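 CellTiter-Glo luminescence after 48 h compound exposure of Gen2.2 cells; percent activity set with DMSO as 100% and bortezomib (9.2 uM final) as 0%. Cells seeded at 500 per well, RPMI + 10% FBS, 37 °C.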
`C[C@@H]1C[C@H]2[C@@H]3CCC4=CC(=O)C=C[C@]4(C)[C@@]3(F)[C@@H](O)C[C@]2(C)[C@@]1(O)C(=O)CO`: the cell viability, % of control (lower = more cytotoxic) worked out at 184%.
Consider `N#Cc1c(N(CC(=O)O)CC(=O)O)sc(C(=O)O)c1CC(=O)O`, for which the cell viability, % of control (lower = more cytotoxic) turned out to be 5.77%.
Still for that read-out and setting: the figure for `CCCCCCCCCCCCCC(=O)N[C@H](CO)[C@H](O)c1ccc([N+](=O)[O-])cc1` is 1.84%; for `C=C1c2cccc(O)c2C(O)=C2C(=O)[C@@]3(O)C(O)=C(C(N)=O)C(=O)[C@@H](N(C)C)[C@@H]3[C@@H](O)[C@H]12` it is 88.8%.
The same measure, in the same setting: with `CCC(=C(CC)c1ccc(O)cc1)c1ccc(O)cc1` the figure was 111%.
Still for that read-out and setting: with `CN1C(=O)C[C@H](C(=O)N[C@@H](Cc2cnc[nH]2)C(=O)N2CCC[C@@H]2C(N)=O)NC1=O` the figure was 61%; with `CC1(C)[C@H]2CC[C@]3(C)[C@@H](C(=O)C=C4[C@@H]5C[C@@](C)(C(=O)O)CC[C@]5(C)CC[C@]43C)[C@@]2(C)CC[C@@H]1O`, 139%.
As to `CN1CCc2c(n(Cc3ccc(C(=O)NO)cc3)c3ccccc23)C1`, the cell viability, % of control (lower = more cytotoxic) came out at 17.7%.
On the same count and under the same terms, the figure for `Cc1[nH]c(C=C2C(=O)Nc3ccc(S(=O)(=O)N(C)c4cccc(Cl)c4)cc32)c(C)c1C(=O)N1CCN(C)CC1` is 2.96%; for `CCC(C)SSc1ncc[nH]1` (configuration not stated) it is 7.07%.
On the same count and under the same terms, the figure for `O=C(O)C1=CC(O)C(O)[C@H](O)C1` (some centres not stated) is 146%; for `CC(=O)OCC(=O)[C@@]12OC(C)(C)O[C@H]1C[C@H]1[C@@H]3C[C@H](F)C4=CC(=O)C=C[C@]4(C)[C@@]3(F)[C@@H](O)C[C@@]12C` it is 76.3%; for `CN(C)c1ccc(-c2nc3ncc(Cl)c(N4CCN(CC(=O)Nc5nccs5)CC4)c3[nH]2)cc1` it is 3.51%.
Still for that read-out and setting: the figure for `CCCCC(F)(F)[C@@]1(O)CC[C@H]2[C@H](CC(=O)[C@@H]2CCCCCCC(=O)O)O1` is 92.5%; for `CC(C)CN(C[C@H](O)[C@H](Cc1ccccc1)NC(=O)O[C@H]1CCOC1)S(=O)(=O)c1ccc(N)cc1` it is 149%.
As to `COc1cc(Cl)cn2c(-c3cccc(NC4CNC4)n3)cnc12`, the cell viability, % of control (lower = more cytotoxic) is 91.4%.
The same measure, in the same setting: the figure for `Cc1cc2nc3c(=O)[nH]c(=O)nc-3n(CC(O)C(O)C(O)CO)c2cc1C` (configuration not stated) is 77.3%; for `CN1CCN(c2ncc(-c3cc(Cl)cc(Cl)c3Cl)c(N)n2)CC1` it is 54.8%; for `CC(NCCc1ccc(O)cc1)C(O)c1ccc(O)cc1` (configuration not stated) it is 91%.
On the same count and under the same terms, with `NC(=O)c1ncn([C@@H]2O[C@H](CO)[C@@H](O)[C@@H]2O)n1` the figure was 109%; with `CCCC1OC2C[C@@H]3[C@H]4CCC5=CC(=O)C=C[C@]5(C)[C@H]4C(O)C[C@]3(C)[C@]2(C(=O)CO)O1` (some centres not stated), 12.2%.
The same measure, in the same setting: with `Nc1ncnc2c1ncn2[C@@H]1O[C@H](CO)[C@@H](O)[C@@H]1O` the figure was 108%; with `COc1ccc(-c2nc3ccc(C4=NNC(=O)CC4C)cc3[nH]2)cc1` (configuration not stated), 263%; with `C#CCN(C)CC1=Cc2ccccc2Oc2ccccc21`, 124%.
In the case of `O=C(c1ccc(C(=O)N2CCC(N3CCCC3)CC2)c(Nc2ccccc2)c1)N1CCC(N2CCCC2)CC1`, the cell viability, % of control (lower = more cytotoxic) stood at 483%.
For `NS(=O)(=O)c1cc(Cl)c(Cl)c(S(N)(=O)=O)c1`, the cell viability, % of control (lower = more cytotoxic) was determined as 166%.
As for `Cc1nn(Cc2ccccc2Cl)c(C)c1CN(C)CC(O)COc1ccc(Cl)cc1` (configuration not stated), the cell viability, % of control (lower = more cytotoxic) was 18%.
The same measure, in the same setting: the figure for `CC(C)c1onc(-c2c(Cl)cccc2Cl)c1COc1ccc(C=Cc2cccc(C(=O)O)c2)c(Cl)c1` is 76.8%; for `CC1(C)C(N(O)C(=O)Nc2ccc(Cl)cc2)N(c2ccc(Cl)cc2)C(=O)N1CC(=O)NN=CC=Cc1ccc([N+](=O)[O-])o1` (configuration not stated) it is 3.85%.
On the same count and under the same terms, the figure for `COc1cc2nccc(Oc3ccc(NC(=O)Nc4cc(C)on4)c(Cl)c3)c2cc1OC` is 52.1%.
As for `Nc1ccc(-c2ccc3ncc4ccc(=O)n(-c5cccc(C(F)(F)F)c5)c4c3c2)cn1`, the cell viability, % of control (lower = more cytotoxic) turned out to be 6.66%.
Same read-out and setting: with `COc1c(C)c2c(c(O)c1CC=C(C)CCC(=O)O)C(=O)OC2` the figure was 94.4%; with `CNC1[C@H](O)C(O[C@@H]2C(O)C(O[C@H]3O[C@H]([C@@H](C)NC)CC[C@H]3N)[C@@H](N)C[C@H]2N)OC[C@]1(C)O` (some centres not stated), 116%.
Same read-out and setting: with `CC(C)=CCCC(C)=CCCC(C)=CCCC(C)=CCCC(C)=CCCC(C)=CCCC(C)=CCCC(C)=CCCC(C)=CCO` the figure was 132%.
In the case of `COc1cc([C@@H]2c3cc4c(cc3[C@@H](O[C@@H]3O[C@@H]5CO[C@@H](C)O[C@@H]5[C@H](O)[C@@H]3O)[C@H]3COC(=O)[C@H]23)OCO4)cc(OC)c1O`, the cell viability, % of control (lower = more cytotoxic) was 57.1%.
Same read-out and setting: the figure for `C[C@H]1[C@H](O)O[C@@H]2O[C@@]3(C)CC[C@@H]4[C@H](C)CC[C@@H]1[C@@]24OO3` is 15.8%.

The next experiment can be described thus: High-throughput drug toxicity screening in the BPDCN cell line Cal-1 (AID 1224825). The following applies: Cal-1 BPDCN cell viability, qHTS; at 45.8 µM (top of the series) unless noted. An outline of the steps:
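Cal-1 cells, 500 per well in phenol-red-free RPMI with 10% FBS, exposed to compounds for 48 hours at 37C, 5% CO2. Viability read by CellTiter-Glo luminescence; percent activity normalized to DMSO (100%) and 9.2 uM bortezomib final (0%).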
For orientation: In qHTS, concentration-response curves come from the screen itself.
In the case of `C[C@@H]1C[C@H]2[C@@H]3CCC4=CC(=O)C=C[C@]4(C)[C@@]3(F)[C@@H](O)C[C@]2(C)[C@@]1(O)C(=O)CO`, the viability (% of control) amounted to 55.5%.
On to `N#Cc1c(N(CC(=O)O)CC(=O)O)sc(C(=O)O)c1CC(=O)O`, for which the viability (% of control) worked out at 9.17%.
Same read-out and setting: with `CCCCCCCCCCCCCC(=O)N[C@H](CO)[C@H](O)c1ccc([N+](=O)[O-])cc1` the figure was 5.68%; with `C=C1c2cccc(O)c2C(O)=C2C(=O)[C@@]3(O)C(O)=C(C(N)=O)C(=O)[C@@H](N(C)C)[C@@H]3[C@@H](O)[C@H]12`, 94.6%; with `CCC(=C(CC)c1ccc(O)cc1)c1ccc(O)cc1`, 25.3%.
On the same count and under the same terms, the figure for `CN1C(=O)C[C@H](C(=O)N[C@@H](Cc2cnc[nH]2)C(=O)N2CCC[C@@H]2C(N)=O)NC1=O` is 29.3%; for `CC1(C)[C@H]2CC[C@]3(C)[C@@H](C(=O)C=C4[C@@H]5C[C@@](C)(C(=O)O)CC[C@]5(C)CC[C@]43C)[C@@]2(C)CC[C@@H]1O` it is 111%; for `CN1CCc2c(n(Cc3ccc(C(=O)NO)cc3)c3ccccc23)C1` it is 3.16%.
For `Cc1[nH]c(C=C2C(=O)Nc3ccc(S(=O)(=O)N(C)c4cccc(Cl)c4)cc32)c(C)c1C(=O)N1CCN(C)CC1`, the viability (% of control) came out at 0.852%.
The same measure, in the same setting: the figure for `CCC(C)SSc1ncc[nH]1` (configuration not stated) is 6.97%; for `O=C(O)C1=CC(O)C(O)[C@H](O)C1` (some centres not stated) it is 105%.
On the same count and under the same terms, the figure for `CC(=O)OCC(=O)[C@@]12OC(C)(C)O[C@H]1C[C@H]1[C@@H]3C[C@H](F)C4=CC(=O)C=C[C@]4(C)[C@@]3(F)[C@@H](O)C[C@@]12C` is 56.5%; for `CN(C)c1ccc(-c2nc3ncc(Cl)c(N4CCN(CC(=O)Nc5nccs5)CC4)c3[nH]2)cc1` it is 8.53%.
On to `CCCCC(F)(F)[C@@]1(O)CC[C@H]2[C@H](CC(=O)[C@@H]2CCCCCCC(=O)O)O1`, for which the viability (% of control) was determined as 106%.
Still for that read-out and setting: the figure for `CC(C)CN(C[C@H](O)[C@H](Cc1ccccc1)NC(=O)O[C@H]1CCOC1)S(=O)(=O)c1ccc(N)cc1` is 97.6%.
On the same count and under the same terms, the figure for `COc1cc(Cl)cn2c(-c3cccc(NC4CNC4)n3)cnc12` is 5.98%; for `Cc1cc2nc3c(=O)[nH]c(=O)nc-3n(CC(O)C(O)C(O)CO)c2cc1C` (configuration not stated) it is 101%.
Still for that read-out and setting: with `CN1CCN(c2ncc(-c3cc(Cl)cc(Cl)c3Cl)c(N)n2)CC1` the figure was 22.1%.
For `CC(NCCc1ccc(O)cc1)C(O)c1ccc(O)cc1` (configuration not stated), the viability (% of control) stood at 107%.
On the same count and under the same terms, the figure for `NC(=O)c1ncn([C@@H]2O[C@H](CO)[C@@H](O)[C@@H]2O)n1` is 73.5%.
Still for that read-out and setting: with `CCCC1OC2C[C@@H]3[C@H]4CCC5=CC(=O)C=C[C@]5(C)[C@H]4C(O)C[C@]3(C)[C@]2(C(=O)CO)O1` (some centres not stated) the figure was 11.8%.
Take `Nc1ncnc2c1ncn2[C@@H]1O[C@H](CO)[C@@H](O)[C@@H]1O`: the viability (% of control) worked out at 18.3%.
As for `COc1ccc(-c2nc3ccc(C4=NNC(=O)CC4C)cc3[nH]2)cc1` (configuration not stated), the viability (% of control) was determined as 107%.
`C#CCN(C)CC1=Cc2ccccc2Oc2ccccc21`: the viability (% of control) amounted to 98%.
On the same count and under the same terms, with `O=C(c1ccc(C(=O)N2CCC(N3CCCC3)CC2)c(Nc2ccccc2)c1)N1CCC(N2CCCC2)CC1` the figure was 113%; with `NS(=O)(=O)c1cc(Cl)c(Cl)c(S(N)(=O)=O)c1`, 125%; with `Cc1nn(Cc2ccccc2Cl)c(C)c1CN(C)CC(O)COc1ccc(Cl)cc1` (configuration not stated), 53.4%.
The same measure, in the same setting: the figure for `CC(C)c1onc(-c2c(Cl)cccc2Cl)c1COc1ccc(C=Cc2cccc(C(=O)O)c2)c(Cl)c1` is 107%; for `CC1(C)C(N(O)C(=O)Nc2ccc(Cl)cc2)N(c2ccc(Cl)cc2)C(=O)N1CC(=O)NN=CC=Cc1ccc([N+](=O)[O-])o1` (configuration not stated) it is 2.85%.
Regarding `COc1cc2nccc(Oc3ccc(NC(=O)Nc4cc(C)on4)c(Cl)c3)c2cc1OC`, the viability (% of control) came to 13%.
Still for that read-out and setting: the figure for `Nc1ccc(-c2ccc3ncc4ccc(=O)n(-c5cccc(C(F)(F)F)c5)c4c3c2)cn1` is 3.86%.
Still for that read-out and setting: with `COc1c(C)c2c(c(O)c1CC=C(C)CCC(=O)O)C(=O)OC2` the figure was 16.3%.
The same measure, in the same setting: the figure for `CNC1[C@H](O)C(O[C@@H]2C(O)C(O[C@H]3O[C@H]([C@@H](C)NC)CC[C@H]3N)[C@@H](N)C[C@H]2N)OC[C@]1(C)O` (some centres not stated) is 101%; for `CC(C)=CCCC(C)=CCCC(C)=CCCC(C)=CCCC(C)=CCCC(C)=CCCC(C)=CCCC(C)=CCCC(C)=CCO` it is 121%; for `COc1cc([C@@H]2c3cc4c(cc3[C@@H](O[C@@H]3O[C@@H]5CO[C@@H](C)O[C@@H]5[C@H](O)[C@@H]3O)[C@H]3COC(=O)[C@H]23)OCO4)cc(OC)c1O` it is 8.03%.
Turning to `C[C@H]1[C@H](O)O[C@@H]2O[C@@]3(C)CC[C@@H]4[C@H](C)CC[C@@H]1[C@@]24OO3`, the viability (% of control) was 7.2%.

These data come from PubChem BioAssay (NCATS).
